Hit rate of the full screen: of about 48,000 compounds, about 13,000 (27%) showed an effect of 50% or more. Some of the results follow.
Tested on: Wolbachia pipientis
Assay: Anti-Wolbachia Cell-Based Screen
Type: functional
Design: scale not given: in the data most compounds retested in dose-response had high values
Settings: 5 µM

SMILES | Percent Effect
CCn1cnnc1C1CCN(C(=O)c2ccnc(N(C)C)c2)CC1 | 117.4%
Cc1noc(C)c1CN(C)c1nccc(C(F)(F)F)n1 | -2.519%
CN(C)C1COC2(CCN(S(=O)(=O)c3ccc(F)cc3)CC2)C1.O=C(O)C(F)(F)F (configuration not stated) | -7.314%
O=C(O)[C@@H]1CCN(C(=O)c2ccccn2)[C@@H]1c1ccc(F)cc1 | 129.5%
Cn1nc2c(cc1=O)CN(Cc1nnc(-c3ccco3)o1)CC2 | -2.817%
Cc1noc(C)c1CN1CCc2nn(C(C)C)c(=O)cc2C1 | -7.391%
CC(C)n1ccnc1C1CCCN(c2cncc(N(C)C)n2)C1 (configuration not stated) | 9.354%
Cc1ccc([C@@H]2CN(C(=O)CCc3cc(Cl)no3)C[C@H]2N(C)C)cc1 | -9.949%
COCCN1C[C@@H]2CN(C(=O)CC3CC3)C[C@@H]2C1=O | 3.353%
CC1CCN(S(=O)(=O)NCCCn2cncn2)CC1 | 4.517%
N#Cc1ccccc1OCCN1CCCCC1Cn1cncn1 (configuration not stated) | -1.923%
CCc1cnc(N2C[C@H]3C[C@H](C(=O)NC4CCC4)[C@@H](C2)O3)nc1 | -0.2357%
COC(=O)CNCC1(O)CCCN(Cc2cccc(F)c2F)C1=O (configuration not stated) | 2.816%
Cc1cc(C(=O)N2C[C@@H]3COC[C@]3(CN(C)C)C2)c(C)o1.O=C(O)C(F)(F)F | -9.437%
CCc1noc(CS(=O)(=O)C/C=C/c2ccccc2)n1 | -3.698%
Cc1ccc2[nH]c(C(=O)NCCCn3ccnn3)c(C)c2c1 | -11.21%
Cc1cnccc1N1CCN(C(=O)CCCN2CCCCC2)CC1 | -8.637%
CN(C)CCOCC1CN(Cc2ccncc2)Cc2nnn(C)c21.O=C(O)C(F)(F)F.O=C(O)C(F)(F)F.O=C(O)C(F)(F)F (configuration not stated) | 96.02%
CNC(=O)[C@H]1C[C@@H]2CN(S(=O)(=O)c3ccccc3)C[C@@H]2N1C.O=C(O)C(F)(F)F | -12.02%
Cc1ccc(-n2nnc(C(=O)O)c2C)c(C)c1 | 89.24%
CC(C)NS(=O)(=O)c1cc(C(=O)O)cc(-c2ccccc2CN(C)C)c1 | 9.283%
N#Cc1ccccc1CN1CCCC(c2nccn2CC2CCC2)C1 (configuration not stated) | 17.05%
CSc1[nH]c(=O)c(C(=O)N2CCCC2C2CCCC2)cc1C#N (configuration not stated) | 90.55%
COc1cccc(-c2n[nH]c3c2CN(C(=O)c2cccc(=O)[nH]2)CC3)c1 | -3.168%
COCCN(C)C(=O)c1nc2c(s1)CCCN2c1ccc(C)nn1 | 96.15%

SMILES | Percent Effect
COCCNC(=O)C1CN(Cc2cccc(C)n2)Cc2ccnn2C1.O=C(O)C(F)(F)F.O=C(O)C(F)(F)F (configuration not stated) | 6.488%
CCOc1ccc(CN2CCN(CCOC)[C@@H]3CS(=O)(=O)C[C@@H]32)cc1 | -4.58%
Cc1cccc(NCCOc2cccc(C#N)c2)c1C(N)=O | -11.96%
CCc1ccccc1OCCN(C)C(=O)CN1CCCC1 | -0.4334%
O=C(Cn1nc(-c2ccc(F)cc2)oc1=O)Nc1ccccc1 | -16.04%
O=C(O)C(F)(F)F.O=C(c1ccc[nH]1)N1CCO[C@]2(CCC[C@@H]2COc2cccnc2)C1 | -3.807%
COCCCC(=O)N1CC(=O)Nc2cc(Br)ccc21 | -0.04468%
CCOCC1CN(S(=O)(=O)N(C)C)Cc2cnn(C)c21.O=C(O)C(F)(F)F (configuration not stated) | -5.434%
O=C(Cn1cncn1)NCC1(O)CCCc2ccccc21 (configuration not stated) | 1.206%
CCn1cc(CNC(C)c2noc(-c3ccc(Cl)cc3)n2)cn1 (configuration not stated) | 5.108%
COCc1ccccc1C(=O)N1CCn2c(nnc2C(C)C)C1 | 6.004%
CC(=O)N1CCC2(CC1)C(=O)N(c1cccnc1)c1ccc(F)cc12 | -4.26%
COc1ccc(CN(C)C(=O)CSc2nnc(N)s2)c(OC)c1OC | 2.435%
CC(C(=O)N1CCN(c2ncccn2)CC1)n1cncn1 (configuration not stated) | 114.6%
c1cc(CCN2CCC(c3n[nH]c(C4CC4)n3)CC2)ccn1 | 9.327%
CCN(C)c1ncnc2c1CCN(C(=O)c1ccc(C)o1)CC2 | 16.8%
Cn1nc(CN2CCCC2)c2c1CN(CC1CC1)CC2.O=C(O)C(F)(F)F.O=C(O)C(F)(F)F | 104.5%
COCC(Nc1ncnc2sc(C(=O)O)c(C)c12)c1ccnn1C (configuration not stated) | 6.074%
CC(=O)NCCNC(=O)c1cnc2c(c1)nc(-c1ccccc1Cl)n2C | -9.781%
Cc1nonc1CN(C)CC1(O)CCCN(CCC2CCCCC2)C1=O (configuration not stated) | 3.713%
CCOC(=O)C1CCN(c2nccc(-n3nc(C)cc3C)n2)CC1 | 112.2%
O=S1(=O)NC2(CCCN(CCc3ccccc3)C2)COc2ccccc21 (configuration not stated) | 103.7%
OC1CCN(Cc2ccc(CNc3ncc(Cl)cc3F)cc2)CC1 | 12.54%
Cc1nc(CN2CCN(c3ccc(SC(C)C)nn3)CC2)cs1 | 68.89%
Cc1nc(C(=O)N2CCC(c3nnc(Cn4ccnc4)n3C)CC2)cs1 | 92.58%

SMILES | Percent Effect
O=C(NCc1ccccn1)[C@@H]1CC[C@@H]2[C@@H](CCN2c2ncc(F)cn2)O1.O=C(O)C(F)(F)F.O=C(O)C(F)(F)F | 7.451%
CC(C)(NC(=O)c1scnc1Cl)c1ccccc1 | -10.08%
Cc1nc(C)c(C(=O)N2Cc3ccccc3OCC2CN(C)C)o1.Cl.Cl (configuration not stated) | 85.27%
COc1cc(F)ccc1-c1cc(CO)ccn1 | -29.15%
COc1ccc(C)cc1C(=O)N1CCCC(n2cncn2)C1 (configuration not stated) | 125.6%
CCCc1nc(C)cc(N2CCNC(C(=O)NC3CC3)C2)n1 (configuration not stated) | -8.099%
CN1CCCN(c2nccc(-c3cncnc3C3CCCCC3)n2)CC1 | 86.07%
Cc1cc(CN(C)C(=O)CN2CCCCCC2=O)no1 | 104.9%
O=C(O)C(F)(F)F.O=C(c1cscn1)N1CCc2ncc(CN3CCCC3)n2CC1 | -30.66%
CC(C)n1cc(CN2CCCN(C(=O)C3(C)CCOCC3)CC2)cn1 | -0.3166%
Cc1c[nH]c(C2CCCN(Cc3ccccc3C(=O)O)C2)n1.O=CO (configuration not stated) | 102.4%
CCNC(=O)CCC(=O)Nc1nc(C)c(Cc2ccc(F)cc2)s1 | -19.82%
Cc1cccc(Oc2nccnc2C2CCN(C(=O)C(C)(C)N)CC2)c1 | 110.7%
CC(C)c1nnc2n1CCN(Cc1csc(CC(=O)N(C)C)n1)C2 | -25.19%
CN(c1c(F)cccc1F)S(=O)(=O)c1cc2c(c(C(=O)O)c1)OCCO2 | 7.763%
COCCNC(=O)c1ccc2ccc(N(C)CC3CC3)n2c1 | 103.1%
CCc1ccc(CN(C)Cc2nc(-c3cnccn3)no2)nc1 | 12.77%
COc1cccc(F)c1-c1nc2c([nH]1)c(C1CC1)nn2C | 3.42%
CC(C)Cc1noc(CNc2cccc(-c3nnnn3C)c2)n1 | 3.895%
CCC1CN(C(=O)c2ccc(O)c(C)c2)CCN1C(C)C (configuration not stated) | -1.675%
CCNc1ncc(CN2C[C@@H](C(=O)O)[C@H](C3CC3)C2)cn1 | -13.99%
Cn1cnc2c1C(COCC1CCOCC1)CN(c1ncccn1)C2.O=C(O)C(F)(F)F.O=C(O)C(F)(F)F (configuration not stated) | -12.76%
CC(C(=O)NC1CC1)S(=O)(=O)c1cc2c(cc1Cl)OCCO2 (configuration not stated) | -15.14%
CCc1ccc(S(=O)(=O)N2CC[C@@](O)(CCOC)[C@H](C)C2)cc1 | -34.1%
CC(=O)N1CCN(c2cc(-n3cnc(C)c3C)nc(C)n2)CC1 | -7.107%

SMILES | Percent Effect
CCc1c(C)nc2n(c1=O)CC(C(=O)Nc1ccccc1C)CS2 (configuration not stated) | 112.9%
CN1Cc2ccccc2CC2(CCN(Cc3nccn3C)CC2)C1=O | 94.48%
O=C(O)[C@H]1OCC(=O)N(Cc2cccc(F)c2)[C@@H]1c1ccc(Cl)cc1 | 104.6%
Cc1nc(CN2CCN(Cc3cc4n(n3)CCNC4)CC2)cs1 | -7.4%
CN(C)C(=O)c1nc2c(s1)CCCN2Cc1ccccc1 | -4.503%
O=C(CCc1n[nH]c2c1CCCC2)N1C[C@@H]2CC[C@H](C1)N(CC1CC1)C2 | 3.665%
Cc1nc(C)n(CC2CCCN2Cc2nc(N)c3ccccc3n2)n1 (configuration not stated) | 4.973%
O=C(O)C(F)(F)F.O=C(O)C(F)(F)F.c1cnc(N2CCOCC3(CCCN(CC4CCOCC4)C3)C2)nc1 (configuration not stated) | -3.791%
Cc1sc2c(C3CCCNC3)nc(Nc3cccc(F)c3)n2c1C.Cl (configuration not stated) | 138.6%
CC(C)n1ccnc1CN1C(=O)OC[C@@H]1c1ccccc1 | 11.77%
COc1ccc(CNc2nc(C3CC3)no2)cc1OC | -4.91%
c1ccc2c(c1)CC(n1ccnc1-c1cc3n(n1)CCCNC3)CO2 (configuration not stated) | 3.87%
O=C(CSc1nccc(-c2ccc3c(c2)OCO3)n1)N1CCOCC1 | 110.7%
O=C(NC(C(=O)Nc1cc[nH]n1)c1ccccc1)C1CCC1 (configuration not stated) | -26.62%
O=S(=O)(Nc1ccc(N2CCOCC2)cn1)c1ccc(F)cc1 | -10.45%
Cn1cc(C(=O)N[C@@H]2CN(CC3CCOCC3)[C@@H]3CCCO[C@@H]32)cn1.O=C(O)C(F)(F)F | -2.907%
O=C(Cn1cnc2cc3c(cc21)OCCCO3)NC1CCCC1 | 88.37%
Cc1cnc(Cn2cc(-c3cccc(C(C)N(C)C)c3)nn2)cn1 (configuration not stated) | -24.3%
Cn1c(C(F)(F)F)nn(CCNC(=O)CCc2ccccc2)c1=O | 8.562%
O=C(c1cc2c(s1)CCOC2)N1CCCCC1Cn1cccn1 (configuration not stated) | 96.86%
CSCC1CCCN(c2ncnc3oc(C)nc23)C1 (configuration not stated) | 100.1%
COc1cc(F)c(CN2CCN(CC(C)C)C(=O)C2C)cc1OC (configuration not stated) | 4.949%
